Experimental data as given in the supplement of paper PMC11732987, “Enantioselective OTUD7B fragment discovery through chemoproteomics screening and high-throughput optimisation” (Communications Chemistry, 2025).

Key:
Test in all cases: log2 ratio of Biotin-Ahx-Ub-VS probe labelling (fragment/DMSO); higher = less target engagement (more negative = stronger competition), active = hit call of the paper (q ≤ 0.05, log2 ratio ≤ -1)
Conditions in all cases: compound concentration: 200 uM; treatment time: 3 h
USP34 = USP34 (UniProt Q70CQ2)
USP34, sequence (Q70CQ2 whole entry, the tested form may be a part): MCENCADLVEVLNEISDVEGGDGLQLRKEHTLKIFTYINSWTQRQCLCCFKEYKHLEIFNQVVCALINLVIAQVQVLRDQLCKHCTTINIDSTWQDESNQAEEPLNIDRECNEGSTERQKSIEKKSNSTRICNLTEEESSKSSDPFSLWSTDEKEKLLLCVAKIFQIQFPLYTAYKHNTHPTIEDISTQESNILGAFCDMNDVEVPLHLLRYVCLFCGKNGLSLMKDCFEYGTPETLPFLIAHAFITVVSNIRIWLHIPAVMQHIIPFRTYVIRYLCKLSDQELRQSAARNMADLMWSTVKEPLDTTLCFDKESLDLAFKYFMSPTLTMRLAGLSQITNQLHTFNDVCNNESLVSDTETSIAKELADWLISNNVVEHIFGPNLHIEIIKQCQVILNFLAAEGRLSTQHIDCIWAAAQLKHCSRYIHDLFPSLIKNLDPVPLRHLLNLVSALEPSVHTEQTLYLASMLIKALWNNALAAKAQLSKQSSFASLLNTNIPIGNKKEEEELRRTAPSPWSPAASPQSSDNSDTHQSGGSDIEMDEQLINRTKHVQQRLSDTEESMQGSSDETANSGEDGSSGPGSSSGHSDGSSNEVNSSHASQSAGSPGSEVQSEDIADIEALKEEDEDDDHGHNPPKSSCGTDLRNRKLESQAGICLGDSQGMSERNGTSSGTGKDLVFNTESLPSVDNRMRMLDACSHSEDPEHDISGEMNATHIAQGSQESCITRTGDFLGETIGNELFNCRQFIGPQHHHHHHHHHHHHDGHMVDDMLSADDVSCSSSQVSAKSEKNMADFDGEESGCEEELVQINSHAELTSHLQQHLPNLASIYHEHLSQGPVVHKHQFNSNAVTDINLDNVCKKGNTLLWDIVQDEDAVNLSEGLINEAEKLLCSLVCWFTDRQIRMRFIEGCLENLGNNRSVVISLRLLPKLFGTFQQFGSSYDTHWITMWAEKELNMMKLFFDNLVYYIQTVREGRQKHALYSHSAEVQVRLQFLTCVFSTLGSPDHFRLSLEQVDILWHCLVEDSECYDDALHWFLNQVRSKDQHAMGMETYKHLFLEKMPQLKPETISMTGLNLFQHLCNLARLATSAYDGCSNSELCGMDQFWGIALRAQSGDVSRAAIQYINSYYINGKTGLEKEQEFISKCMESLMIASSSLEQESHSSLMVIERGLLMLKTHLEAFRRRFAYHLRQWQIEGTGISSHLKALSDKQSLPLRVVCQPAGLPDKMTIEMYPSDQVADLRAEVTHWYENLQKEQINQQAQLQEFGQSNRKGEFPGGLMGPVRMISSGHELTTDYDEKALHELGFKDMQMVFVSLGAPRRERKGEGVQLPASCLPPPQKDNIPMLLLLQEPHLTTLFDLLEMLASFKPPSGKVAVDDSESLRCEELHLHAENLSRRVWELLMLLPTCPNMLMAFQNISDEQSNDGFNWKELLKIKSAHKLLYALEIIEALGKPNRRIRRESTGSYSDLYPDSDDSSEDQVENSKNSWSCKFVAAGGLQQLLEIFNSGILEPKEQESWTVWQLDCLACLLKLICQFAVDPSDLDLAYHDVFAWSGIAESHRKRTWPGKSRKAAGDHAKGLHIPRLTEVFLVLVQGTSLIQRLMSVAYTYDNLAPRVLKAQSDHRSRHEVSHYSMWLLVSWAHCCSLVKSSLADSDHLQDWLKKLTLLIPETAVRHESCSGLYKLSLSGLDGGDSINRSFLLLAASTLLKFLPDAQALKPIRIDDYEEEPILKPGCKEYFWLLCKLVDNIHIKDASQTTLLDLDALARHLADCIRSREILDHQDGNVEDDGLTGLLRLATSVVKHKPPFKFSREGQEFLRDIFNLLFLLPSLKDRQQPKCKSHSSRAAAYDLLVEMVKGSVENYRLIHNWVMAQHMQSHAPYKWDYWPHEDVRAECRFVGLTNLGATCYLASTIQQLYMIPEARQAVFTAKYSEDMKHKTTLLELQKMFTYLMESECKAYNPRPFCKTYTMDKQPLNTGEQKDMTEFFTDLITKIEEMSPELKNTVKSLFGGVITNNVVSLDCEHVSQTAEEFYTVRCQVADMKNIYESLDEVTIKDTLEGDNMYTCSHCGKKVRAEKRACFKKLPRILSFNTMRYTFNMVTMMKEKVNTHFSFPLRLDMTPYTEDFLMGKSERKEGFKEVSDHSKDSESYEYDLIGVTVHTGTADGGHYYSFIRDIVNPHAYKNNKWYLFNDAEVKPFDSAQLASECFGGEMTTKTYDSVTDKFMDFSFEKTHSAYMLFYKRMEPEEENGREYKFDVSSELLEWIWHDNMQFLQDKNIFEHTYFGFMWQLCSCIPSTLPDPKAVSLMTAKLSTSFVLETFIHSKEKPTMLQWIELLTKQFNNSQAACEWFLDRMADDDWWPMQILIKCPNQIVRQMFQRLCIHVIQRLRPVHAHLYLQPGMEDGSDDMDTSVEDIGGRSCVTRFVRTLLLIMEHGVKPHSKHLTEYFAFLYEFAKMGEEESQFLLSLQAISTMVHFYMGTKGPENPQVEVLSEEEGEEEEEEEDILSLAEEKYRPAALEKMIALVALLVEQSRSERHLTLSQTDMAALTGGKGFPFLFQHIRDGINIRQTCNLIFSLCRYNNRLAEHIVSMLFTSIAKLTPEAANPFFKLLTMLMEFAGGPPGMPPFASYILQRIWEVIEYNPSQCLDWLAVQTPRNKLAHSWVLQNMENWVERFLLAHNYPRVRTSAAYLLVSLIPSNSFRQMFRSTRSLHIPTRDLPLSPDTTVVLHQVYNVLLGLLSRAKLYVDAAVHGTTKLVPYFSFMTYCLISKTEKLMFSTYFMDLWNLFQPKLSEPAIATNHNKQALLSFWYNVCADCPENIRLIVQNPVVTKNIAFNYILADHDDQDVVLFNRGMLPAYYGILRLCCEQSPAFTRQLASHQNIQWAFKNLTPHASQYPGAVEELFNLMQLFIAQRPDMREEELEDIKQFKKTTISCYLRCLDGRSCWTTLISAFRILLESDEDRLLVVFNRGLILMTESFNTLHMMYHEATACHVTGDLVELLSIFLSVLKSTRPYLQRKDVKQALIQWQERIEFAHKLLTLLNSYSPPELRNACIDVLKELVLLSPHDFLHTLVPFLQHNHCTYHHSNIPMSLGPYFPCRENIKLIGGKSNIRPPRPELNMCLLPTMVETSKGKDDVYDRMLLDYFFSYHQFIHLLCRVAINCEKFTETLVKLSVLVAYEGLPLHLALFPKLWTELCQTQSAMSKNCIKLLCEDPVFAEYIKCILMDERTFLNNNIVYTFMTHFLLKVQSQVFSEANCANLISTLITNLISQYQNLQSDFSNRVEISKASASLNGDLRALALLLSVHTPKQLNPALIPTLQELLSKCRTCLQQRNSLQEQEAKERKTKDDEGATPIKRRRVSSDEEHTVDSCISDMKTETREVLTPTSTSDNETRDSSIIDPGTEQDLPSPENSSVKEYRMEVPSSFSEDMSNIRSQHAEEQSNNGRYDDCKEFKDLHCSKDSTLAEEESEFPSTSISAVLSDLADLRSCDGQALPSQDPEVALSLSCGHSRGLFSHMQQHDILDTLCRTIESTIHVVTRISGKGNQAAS
In short: (§1)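 Triplicate samples of HEK293T lysate, 495 µg each, received fragment at 200 µM or vehicle for 3 h, followed by Biotin-Ahx-Ub-VS (0.5 µM final) for 1 h. After NeutrAvidin enrichment of labelled DUBs and LysC/trypsin digestion, peptides were run by diaPASEF LC-MS/MS. The values are average log2 fragment/vehicle ratios from global-median-normalised Spectronaut label-free quantities, tested by unpaired t-test on proteins having ≥2 unique peptides.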

USP36 = biological target: T1, USP36 (UniProt Q9P275)
T1 sequence (whole entry): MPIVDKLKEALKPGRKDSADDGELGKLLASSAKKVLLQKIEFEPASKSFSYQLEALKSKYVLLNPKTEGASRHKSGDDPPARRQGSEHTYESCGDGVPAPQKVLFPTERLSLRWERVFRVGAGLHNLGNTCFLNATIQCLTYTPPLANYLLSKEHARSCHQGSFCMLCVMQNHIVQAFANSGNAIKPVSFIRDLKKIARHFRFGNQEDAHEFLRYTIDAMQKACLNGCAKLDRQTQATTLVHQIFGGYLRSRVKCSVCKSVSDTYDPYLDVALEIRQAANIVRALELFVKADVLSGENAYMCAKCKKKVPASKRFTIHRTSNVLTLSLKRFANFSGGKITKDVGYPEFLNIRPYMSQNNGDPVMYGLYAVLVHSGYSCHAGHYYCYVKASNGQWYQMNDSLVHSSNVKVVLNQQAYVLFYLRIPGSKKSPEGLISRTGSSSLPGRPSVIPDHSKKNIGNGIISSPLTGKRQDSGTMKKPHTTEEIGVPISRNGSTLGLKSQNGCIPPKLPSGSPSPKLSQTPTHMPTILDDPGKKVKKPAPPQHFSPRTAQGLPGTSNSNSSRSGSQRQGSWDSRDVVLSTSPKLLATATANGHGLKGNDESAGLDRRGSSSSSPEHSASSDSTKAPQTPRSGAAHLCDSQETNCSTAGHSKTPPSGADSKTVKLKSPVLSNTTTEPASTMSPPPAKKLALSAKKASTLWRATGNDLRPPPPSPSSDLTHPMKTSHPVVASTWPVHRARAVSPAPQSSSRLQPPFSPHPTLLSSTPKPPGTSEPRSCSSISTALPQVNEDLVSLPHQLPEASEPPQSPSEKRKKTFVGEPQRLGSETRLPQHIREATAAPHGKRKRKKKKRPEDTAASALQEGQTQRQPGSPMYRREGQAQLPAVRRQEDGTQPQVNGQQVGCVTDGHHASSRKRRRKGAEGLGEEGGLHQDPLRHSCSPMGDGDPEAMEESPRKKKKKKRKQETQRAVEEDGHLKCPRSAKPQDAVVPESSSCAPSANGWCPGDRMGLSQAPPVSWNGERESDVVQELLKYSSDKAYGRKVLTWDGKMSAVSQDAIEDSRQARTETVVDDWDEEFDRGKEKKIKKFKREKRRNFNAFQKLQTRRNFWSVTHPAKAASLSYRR
In short: as §1

USP38 = biological target: T2, USP38 (UniProt Q8NB14)
T2 sequence (whole entry): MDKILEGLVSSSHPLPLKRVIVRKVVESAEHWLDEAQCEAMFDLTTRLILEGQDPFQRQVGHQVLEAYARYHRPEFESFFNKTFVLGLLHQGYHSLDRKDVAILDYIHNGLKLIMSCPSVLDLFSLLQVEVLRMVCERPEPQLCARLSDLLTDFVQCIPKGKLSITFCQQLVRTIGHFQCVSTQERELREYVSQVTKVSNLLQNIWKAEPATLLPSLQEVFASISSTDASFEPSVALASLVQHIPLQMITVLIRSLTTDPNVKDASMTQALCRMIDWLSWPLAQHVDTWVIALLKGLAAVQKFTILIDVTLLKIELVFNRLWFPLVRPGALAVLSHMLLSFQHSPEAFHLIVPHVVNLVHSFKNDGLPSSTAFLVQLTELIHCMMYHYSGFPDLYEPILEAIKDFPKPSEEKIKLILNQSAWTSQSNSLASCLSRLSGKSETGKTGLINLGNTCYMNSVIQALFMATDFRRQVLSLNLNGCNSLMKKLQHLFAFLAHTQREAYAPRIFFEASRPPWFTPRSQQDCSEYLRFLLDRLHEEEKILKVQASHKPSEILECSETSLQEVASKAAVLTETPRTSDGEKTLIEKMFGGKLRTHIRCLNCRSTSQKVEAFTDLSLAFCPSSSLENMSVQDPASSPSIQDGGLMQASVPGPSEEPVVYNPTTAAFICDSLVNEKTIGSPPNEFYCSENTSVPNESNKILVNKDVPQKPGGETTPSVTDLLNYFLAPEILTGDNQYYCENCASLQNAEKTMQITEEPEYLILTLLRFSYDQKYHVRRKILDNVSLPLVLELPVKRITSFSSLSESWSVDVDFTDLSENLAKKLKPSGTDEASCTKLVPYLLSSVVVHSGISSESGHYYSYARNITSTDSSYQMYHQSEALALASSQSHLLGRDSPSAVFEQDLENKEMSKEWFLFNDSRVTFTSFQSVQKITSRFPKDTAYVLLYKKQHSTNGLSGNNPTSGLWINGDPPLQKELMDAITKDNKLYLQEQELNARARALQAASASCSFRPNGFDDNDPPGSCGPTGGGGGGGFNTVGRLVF
In short: as §1

USP39 = biological target: T3, USP39 (UniProt Q53GS9)
T3 sequence (whole entry): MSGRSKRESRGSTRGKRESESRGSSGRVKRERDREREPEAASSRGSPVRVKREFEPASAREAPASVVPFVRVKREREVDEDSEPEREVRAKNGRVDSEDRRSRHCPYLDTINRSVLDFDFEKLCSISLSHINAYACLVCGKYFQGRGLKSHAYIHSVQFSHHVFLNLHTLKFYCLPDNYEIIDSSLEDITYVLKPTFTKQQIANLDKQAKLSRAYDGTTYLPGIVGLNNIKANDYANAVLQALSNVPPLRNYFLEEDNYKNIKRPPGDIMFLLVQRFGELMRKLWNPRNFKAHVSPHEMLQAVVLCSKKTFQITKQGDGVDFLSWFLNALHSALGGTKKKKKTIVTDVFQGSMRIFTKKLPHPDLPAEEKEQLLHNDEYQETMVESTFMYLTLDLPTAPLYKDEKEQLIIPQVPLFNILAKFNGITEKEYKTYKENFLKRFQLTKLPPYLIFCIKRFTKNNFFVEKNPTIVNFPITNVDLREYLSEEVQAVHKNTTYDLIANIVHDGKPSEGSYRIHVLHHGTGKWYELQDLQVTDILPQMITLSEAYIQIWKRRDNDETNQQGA
In short: as §1

USP4 = biological target: T4, USP4 (UniProt Q13107)
T4 sequence (whole entry): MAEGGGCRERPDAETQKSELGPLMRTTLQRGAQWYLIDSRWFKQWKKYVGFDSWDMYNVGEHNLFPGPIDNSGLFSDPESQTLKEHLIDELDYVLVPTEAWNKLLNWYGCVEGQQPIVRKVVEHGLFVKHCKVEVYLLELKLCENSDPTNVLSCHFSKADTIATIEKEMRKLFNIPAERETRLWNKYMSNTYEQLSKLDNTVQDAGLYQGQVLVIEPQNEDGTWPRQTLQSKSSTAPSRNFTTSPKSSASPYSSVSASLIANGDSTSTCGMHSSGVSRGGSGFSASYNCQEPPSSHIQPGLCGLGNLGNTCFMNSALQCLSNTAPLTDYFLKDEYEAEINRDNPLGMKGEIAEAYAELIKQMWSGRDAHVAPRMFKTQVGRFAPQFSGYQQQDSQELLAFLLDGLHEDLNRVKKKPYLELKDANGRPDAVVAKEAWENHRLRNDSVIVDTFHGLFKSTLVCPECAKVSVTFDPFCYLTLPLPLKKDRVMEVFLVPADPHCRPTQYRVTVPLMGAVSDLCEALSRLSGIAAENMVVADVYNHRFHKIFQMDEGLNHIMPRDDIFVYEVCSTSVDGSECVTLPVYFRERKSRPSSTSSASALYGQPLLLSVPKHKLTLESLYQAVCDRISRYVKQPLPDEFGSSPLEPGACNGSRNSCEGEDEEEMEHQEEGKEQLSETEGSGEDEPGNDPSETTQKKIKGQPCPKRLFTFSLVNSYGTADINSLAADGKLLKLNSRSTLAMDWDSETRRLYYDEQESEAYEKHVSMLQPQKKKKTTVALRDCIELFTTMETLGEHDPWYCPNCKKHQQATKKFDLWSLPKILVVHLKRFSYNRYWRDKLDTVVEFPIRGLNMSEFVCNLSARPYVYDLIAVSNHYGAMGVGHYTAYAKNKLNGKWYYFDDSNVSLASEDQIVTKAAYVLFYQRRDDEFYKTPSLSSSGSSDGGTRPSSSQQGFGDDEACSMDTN
In short: as §1

Measured: log2 ratio of Biotin-Ahx-Ub-VS probe labelling

O=C(CCl)Nc1cccc(C(=O)N2CCSCC2)c1
inactive: USP34 -0.185 | USP36 0.0297 | USP38 -0.0941 | USP39 0.29 | USP4 -0.272
